Test results taken from PubChem BioAssay (NCATS).
Several values for one entry are separate records, joined by “and”; a condition that tells them apart may be missing. Identical values can stand only once. Inconclusive results are not listed. Activity calls are given as the source filed them. Calls come from the whole dose curve; as a rule, active = well fitted inhibition curve with a large enough effect in the signal ratio, with a control signal flat (not every such curve was filed as active); inconclusive = small, poorly fitted or top-dose-only effect, or effect the other way, or a change in a side signal; inactive = flat fitted curve, though single readings scatter; the % refers to the signal ratio.

These compounds were tested against Thyroid hormone receptor beta (Homo sapiens) (UniProt P10828) (assay: qHTS assay for small molecule antagonists of thyroid hormone receptor beta signaling (AID 588547;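 note: cells stimulated with 0.4 nM T3 agonist during compound exposure; series mostly up to about 77 µM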)). Settings: TR-UAS-bla HEK293, beta-lactamase ratio, antagonist mode, 18 h.
From the text: NIH Chemical Genomics Center [NCGC] U.S. Environmental Protection Agency [EPA] National Institutes of Environmental Health Sciences [NIEHS] National Toxicology Program [NTP] NCGC Assay Overview Thyroid hormone receptor (TR) belongs to nuclear hormone receptor superfamily. There are two subtypes for TR: TR-alpha and TR-beta. TR-beta plays a major role in regulating plasma cholesterol levels and it mediates the biological activities of thyroid hormone. Screening environmental chemicals on TR-beta signaling will provide important information for the mechanism of compound action.
NCGC Assay Protocol Summary Using a beta-lactamase reporter-gene under control of the TR response element, a cell-based assay [GeneBLAzer TR-UAS-bla-GripTite assay developed by Invitrogen] was used to measure TR-beta signaling in antagonist mode. TR-UAS-bla-GripTite HEK 293 cells were used with assay medium containing 2% charcoal/dextran FBS, 0.1 mM NEAA and 1 mM sodium pyruvate. The assay was performed in clear bottom black Greiner 1536-well plates. Library compounds were measured for their ability to inhibit the reporter gene activity. Compounds were screened in a titration series in 1536-well format. The fluorescence intensity (405 nm excitation, 460/530 nm emission) was measured using an EnVision plate reader. […] Concentration-response titration points for each compound were fitted to the Hill equation yielding concentrations of half-maximal inhibition (IC50) and maximal response (efficacy) values. qHTS protocol for TR-beta beta-lactamase assay in antagonist mode [Step] [Parameter] [Value] [Description] 1. Reagent; 5 uL; 2500 cells/well 2. Incubation; 37 C for 4 hrs 3. Compounds; 23 nL; 0.59 nM to 92 uM 4. Controls (DMSO); 23 nL 5. Agonist (Stimulator); 1uL; T3 at 0.4nM (final) concentrations 6. Incubation; 37 C for 18 hrs 7. Detection reagent; 1 uL of CCF4-dye 8. Incubation; RT for 2 hrs 9. Detection; Fluorescence; Envision plate reader
% is set by controls: 0 for no effect and ±100 for the full control effect.

Sequence of Thyroid hormone receptor beta (Homo sapiens) (P10828 whole entry, looked up): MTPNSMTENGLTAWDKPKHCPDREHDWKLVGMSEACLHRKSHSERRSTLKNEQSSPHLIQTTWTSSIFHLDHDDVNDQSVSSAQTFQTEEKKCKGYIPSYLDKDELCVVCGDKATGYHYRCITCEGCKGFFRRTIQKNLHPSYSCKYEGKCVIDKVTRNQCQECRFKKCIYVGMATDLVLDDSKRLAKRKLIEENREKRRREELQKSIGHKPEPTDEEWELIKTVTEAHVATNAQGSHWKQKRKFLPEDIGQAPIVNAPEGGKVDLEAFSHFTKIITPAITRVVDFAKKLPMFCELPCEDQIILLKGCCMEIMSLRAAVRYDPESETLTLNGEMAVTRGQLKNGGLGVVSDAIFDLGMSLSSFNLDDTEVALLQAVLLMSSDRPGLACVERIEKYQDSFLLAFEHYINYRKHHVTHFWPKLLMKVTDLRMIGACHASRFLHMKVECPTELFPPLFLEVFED

| Compound | activity change % (negative = inhibition) |
| --- | --- |
| CCC#N | -12.3% (inactive) |
| CCCCOC(C)=O | 1.15% (inactive) |
| CC(Cl)CCl (stereo not given) | -3.7% (inactive) |
| CCCCOCC1CO1 (stereo not given) | 12.9% (inactive) |
| OCC(Cl)CCl (stereo not given) | -13.6% (inactive) |
| O=C(O)c1cc(Cl)ccc1Cl | 12.5% (inactive) |
| CCSC(=O)N1CCCCCC1 | -3.1% (inactive) and -10.9% (inactive) |
| Nc1cc(Cl)ccc1Cl | 16.8% (inactive) |
| Nc1ccc(Cc2ccc(N)cc2)cc1 | 11% (inactive) and -9.43% (inactive) |
| Nc1ccc2ccccc2c1 | -16.4% (inactive) |
| Cl/C=C/CCl | -4.73% (inactive) |
| Clc1cccc(Cl)c1 | 13.8% (inactive) |
| BrCC(Br)(Br)Br | -15.5% (inactive) |
| COC(=O)c1ccccc1N | -1.98% (inactive) |
| ClCC(Br)CBr (stereo not given) | 6.39% (inactive) |
| Nc1ncc([N+](=O)[O-])s1 | -7.23% (inactive) |
| ClC(Br)Br | 16% (inactive) |
| C=CC(=O)OCCO | 12.5% (inactive) |
| O=Cc1ccc2c(c1)OCO2 | 5.85% (inactive) |
| Cc1ccc(N=C=O)cc1N=C=O | -8.5% (inactive) |

| Compound | activity change % (negative = inhibition) |
| --- | --- |
| C=CCOCC1CO1 (stereo not given) | 1.27% (inactive) |
| CN(C)C(=O)Nc1cccc(C(F)(F)F)c1 | -7.4% (inactive) and -5.84% (inactive) |
| CN(C)c1ccc(N=Nc2ccccc2)cc1 | -4.36% (inactive) |
| Cc1ccc(N)c(C)c1 | 2.7% (inactive) |
| CN(C)c1ccccc1 | -1.14% (inactive) |
| O=[N+]([O-])c1cc(Cl)c(Cl)cc1Cl | 5.06% (inactive) |
| FC(Cl)(Cl)Cl | -7.45% (inactive) |
| Cc1cccc(N)c1C | 2.82% (inactive) |
| CCBr | -4.65% (inactive) |
| CC(=O)[O-].CC(=O)[O-].CC(=O)[O-].[Cr+3] | 2.34% (inactive) |
| O=C(Cc1ccccc1)OCc1ccccc1 | 0.158% (inactive) |
| O=C(O)C(Cl)(Cl)Br | -3.52% (inactive) |
| Nc1ccc(-c2ccc(N)cc2)cc1 | 12.4% (inactive) |
| C=C(Cl)CCl | 0.727% (inactive) |
| Clc1ccccc1 | 8.57% (inactive) |
| Nc1ccc([N+](=O)[O-])cc1N | 8.39% (inactive) and -11.3% (inactive) |
| CCOC(=O)CC(SP(=O)(OC)OC)C(=O)OCC (stereo not given) | -9.27% (inactive) and -19.3% (inactive) |
| NC1CCC(CC2CCC(N)CC2)CC1 (stereo not given) | 7.19% (inactive) |
| O=[N+]([O-])c1c(Cl)c(Cl)c(Cl)c(Cl)c1Cl | 14.8% (inactive) |
| N#CCc1ccccc1 | 23.1% (inactive) |
